# Reference: a collection of fitness landscapes (doi:10.1016/j.celrep.2020.107928)
# Whole data set: some 81,000 sequences, median “one-hybrid fitness for binding parS DNA” near -0.17, cut for the highest 2% near 0.51. The sample as a whole holds a higher share of the highest values than the screen did.
# B1: Caulobacter ParB omega fusion; a variant is named by its letters at X, in order, B8GW30 (parent)
# chain: MESVVVGEPGMSEGRRGLGRGLSALLGEVDAAPAQAPGEQLGGSREAPIEILQRNPDQPRRTFREEDLEDLSNSIREKGVLQPILVRPSPDTAGEYQIVAGERAWRAAQRAGLKTVPIMVRELDDLAVLEIGIIENVQRADLNVLEEALSYKVLMEKFERTQENIAQTIGKSXSHVANXMRLLXLPDEVQSYLVSGELTAXHARAIAAAADPVALAKQIIEGGLSVRETEALARKAPNLSAGKSKGGRPPRVKDTDTQALESDLSSVLGLDVSIDHRGSTGTLTITYATLEQLDDLCNRLTRGI
# Variants of: B1
# Test: one-hybrid fitness for binding parS DNA (scaled: cognate 1, non-cognate 0); higher = stronger binding
# Details: with parS DNA site
# In short: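 Fitness is the rescaled log change in variant-to-wild-type read ratio, measured by Illumina sequencing of plasmids before and after bacterial one-hybrid selection. The scale puts cognate at 1 and non-cognate at 0. Selection of Caulobacter ParB libraries, four specificity codons randomised, took place in E. coli USO with a HIS3 reporter, site 19 bp from the promoter, over 48 hours at 37°C on M9-minus-histidine with 0.1 mM IPTG and 5 mM 3-AT.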
row,Variant,one-hybrid fitness for binding parS DNA
1,PQCT,≤ 0.2
2,AYIG,≤ 0.2
3,HGTM,≤ 0.2
4,RYRV,≤ 0.2
5,SHLR,≤ 0.2
6,VPHG,≤ 0.2
7,KAVS,≤ 0.2
8,RYWS,0.99
9,RYWH,≤ 0.2
10,RYPP,≤ 0.2
11,RYPD,≤ 0.2
12,RYLD,0.206
13,RYIY,0.352
14,RYWN,0.422
15,RYLH,≤ 0.2
16,RYPC,0.477
17,RYPS,0.635
18,RYLS,0.986
19,RYIC,0.757
20,PNPL,≤ 0.2
21,SDTR,≤ 0.2
22,MCER,≤ 0.2
23,YVVN,≤ 0.2
24,HTHM,≤ 0.2

row,Variant,one-hybrid fitness for binding parS DNA
1,APRT,≤ 0.2
2,VFSS,≤ 0.2
3,NMCG,≤ 0.2
4,TSPA,≤ 0.2
5,VQAC,≤ 0.2
6,NLYH,≤ 0.2
7,RYIF,≤ 0.2
8,RYPT,0.403
9,RYIT,0.628
10,VSVG,≤ 0.2
11,ATKL,≤ 0.2
12,LWCV,≤ 0.2
13,TMIC,≤ 0.2
14,RQDA,0.546
15,RQNA,0.613
16,GTRS,≤ 0.2
17,WREM,≤ 0.2
18,KDAT,≤ 0.2
19,KNTT,≤ 0.2
20,RWVM,0.27
21,RWKF,0.288
22,RWKC,0.896
23,RWKK,≤ 0.2
24,RWVC,0.544

row,Variant,one-hybrid fitness for binding parS DNA
1,RWVD,≤ 0.2
2,LFFG,≤ 0.2
3,RIAF,0.213
4,RIAK,≤ 0.2
5,RIFC,0.96
6,RIFN,0.438
7,RIAC,0.973
8,RIFH,0.213
9,HAMK,≤ 0.2
10,NSMR,≤ 0.2
11,HTHL,≤ 0.2
12,RWMD,≤ 0.2
13,RWMP,≤ 0.2
14,RWMG,0.671
15,RWMQ,≤ 0.2
16,RWMH,≤ 0.2
17,RWMC,0.628
18,RWMK,≤ 0.2
19,RWMN,0.211
20,RWMS,0.788
21,RWMR,≤ 0.2
22,RWMT,0.556
23,RWMM,≤ 0.2
24,FGNS,≤ 0.2

row,Variant,one-hybrid fitness for binding parS DNA
1,ACYG,≤ 0.2
2,CHPN,≤ 0.2
3,SMHF,≤ 0.2
4,RWVG,0.584
5,RWKD,≤ 0.2
6,RWKN,0.421
7,RWVR,≤ 0.2
8,RWKG,0.901
9,RWVK,≤ 0.2
10,DTHI,≤ 0.2
11,EYGF,≤ 0.2
12,AERY,≤ 0.2
13,KENP,≤ 0.2
14,FRDG,≤ 0.2
15,HAQD,≤ 0.2
16,RGTR,≤ 0.2
17,RGTG,0.78
18,RGTP,≤ 0.2
19,RGTD,≤ 0.2
20,RGTN,0.25
21,RGTF,≤ 0.2
22,RGTT,0.624
23,RGTH,≤ 0.2
24,RGTM,≤ 0.2

row,Variant,one-hybrid fitness for binding parS DNA
1,RGTC,0.695
2,RGTS,0.863
3,RGTK,≤ 0.2
4,TYYF,≤ 0.2
5,PKPC,≤ 0.2
6,QSEI,≤ 0.2
7,CPAM,≤ 0.2
8,QILY,≤ 0.2
9,QADE,≤ 0.2
10,CSLA,≤ 0.2
11,RAKC,0.91
12,RAKR,≤ 0.2
13,RAKM,0.448
14,RAVN,0.388
15,RAVP,≤ 0.2
16,RAVC,0.851
17,CAPG,≤ 0.2
18,TVAL,≤ 0.2
19,SDKW,≤ 0.2
20,FVSL,≤ 0.2
21,KQRR,≤ 0.2
22,IVGT,≤ 0.2
23,LIKM,≤ 0.2
24,INCG,≤ 0.2

row,Variant,one-hybrid fitness for binding parS DNA
1,RTVT,0.879
2,RTKP,≤ 0.2
3,RTKQ,≤ 0.2
4,RTVK,≤ 0.2
5,RTVQ,≤ 0.2
6,RTKT,0.74
7,SPTS,≤ 0.2
8,AAYI,≤ 0.2
9,AFVR,≤ 0.2
10,SQAR,≤ 0.2
11,QSAW,≤ 0.2
12,RFVC,0.753
13,RFKC,0.991
14,NFKC,≤ 0.2
15,DFVC,≤ 0.2
16,NFVC,≤ 0.2
17,DFKC,≤ 0.2
18,ARWW,0.23
19,ICDS,≤ 0.2
20,HSSC,≤ 0.2
21,IVSG,0.263
22,STPM,≤ 0.2
23,SILY,≤ 0.2
24,RTAQ,≤ 0.2

row,Variant,one-hybrid fitness for binding parS DNA
1,RTAT,0.918
2,RTAR,≤ 0.2
3,RTFM,0.334
4,RTFQ,0.26
5,RTFT,0.911
6,EICA,≤ 0.2
7,RNHW,≤ 0.2
8,GQRT,≤ 0.2
9,LGMH,≤ 0.2
10,QVAS,≤ 0.2
11,REAA,≤ 0.2
12,RGFA,0.215
13,RMFA,0.61
14,RNAA,0.456
15,RMAA,0.59
16,NNVS,≤ 0.2
17,HPRW,≤ 0.2
18,RKGE,≤ 0.2
19,RIRP,≤ 0.2
20,RILS,1.04
21,RIWD,≤ 0.2
22,RIHS,0.97
23,RIWP,0.223
24,RIRS,0.874

row,Variant,one-hybrid fitness for binding parS DNA
1,RILP,≤ 0.2
2,RIWS,1.05
3,RIRD,≤ 0.2
4,RILH,≤ 0.2
5,RIHN,0.463
6,RIHD,≤ 0.2
7,YILC,≤ 0.2
8,NTNE,≤ 0.2
9,HGYW,≤ 0.2
10,PCLT,≤ 0.2
11,RIYH,≤ 0.2
12,RIYS,1.07
13,RIYN,0.476
14,VRVS,≤ 0.2
15,VYCV,≤ 0.2
16,VANG,≤ 0.2
17,RVKN,0.46
18,RVVH,≤ 0.2
19,RVVP,≤ 0.2
20,RVKD,≤ 0.2
21,RVKT,0.761
22,RVVT,0.795
23,SDSY,≤ 0.2
24,RRMV,≤ 0.2

row,Variant,one-hybrid fitness for binding parS DNA
1,RLHQ,≤ 0.2
2,RDHG,≤ 0.2
3,REHG,0.236
4,RCHG,0.994
5,RLHG,1.01
6,RIHG,1.02
7,RIHY,0.461
8,RIHF,≤ 0.2
9,RSHQ,≤ 0.2
10,RLHM,0.321
11,RPHG,≤ 0.2
12,RSHG,1
13,CRRT,≤ 0.2
14,TFGN,≤ 0.2
15,FDPG,≤ 0.2
16,QNIS,≤ 0.2
17,FWAR,≤ 0.2
18,TTPY,≤ 0.2
19,NYDR,≤ 0.2
20,DKHC,≤ 0.2
21,YHHS,≤ 0.2
22,RHGM,0.232
23,RHQK,≤ 0.2
24,RHGT,0.832

row,Variant,one-hybrid fitness for binding parS DNA
1,RHGF,≤ 0.2
2,RHCT,0.766
3,RHQF,≤ 0.2
4,RHCD,≤ 0.2
5,RHQT,0.853
6,RHSY,0.41
7,RHSF,≤ 0.2
8,RHST,0.854
9,RHCN,0.381
10,WKSA,≤ 0.2
11,NGKG,≤ 0.2
12,MLAT,≤ 0.2
13,AQPR,≤ 0.2
14,VSSM,≤ 0.2
15,GPRN,≤ 0.2
16,MTAN,≤ 0.2
17,FTMR,≤ 0.2
18,TSLA,≤ 0.2
19,VLVS,≤ 0.2
20,TYKP,≤ 0.2
21,SNHT,≤ 0.2
22,RHWR,≤ 0.2
23,RHRT,0.788
24,RHRM,0.277

row,Variant,one-hybrid fitness for binding parS DNA
1,RHYN,0.448
2,RHRY,0.473
3,RHYT,0.806
4,RHYK,≤ 0.2
5,RHWT,0.692
6,RHWK,≤ 0.2
7,ITCG,≤ 0.2
8,LTNS,≤ 0.2
9,TGVT,≤ 0.2
10,VSLW,≤ 0.2
11,SSDD,≤ 0.2
12,RLIC,0.938
13,RLIQ,≤ 0.2
14,RLPF,≤ 0.2
15,RLPC,0.681
16,RLIF,≤ 0.2
17,RLPR,≤ 0.2
18,SDVC,≤ 0.2
19,QSHD,≤ 0.2
20,RMNA,0.606
21,RMDA,0.572
22,SISG,≤ 0.2
23,RVGS,0.954
24,RVQH,0.223

row,Variant,one-hybrid fitness for binding parS DNA
1,RVSN,0.426
2,RVGP,≤ 0.2
3,RVQS,0.989
4,RVHH,0.235
5,RVHN,0.425
6,RVGH,≤ 0.2
7,RVSP,≤ 0.2
8,RVQD,≤ 0.2
9,RVHS,0.972
10,RVSS,0.975
11,IMHT,≤ 0.2
12,WTRR,≤ 0.2
13,ISNF,≤ 0.2
14,FYDL,≤ 0.2
15,IAGR,≤ 0.2
16,TAIN,≤ 0.2
17,RVWD,0.212
18,RVYD,0.216
19,RVRN,0.409
20,RVWS,1.05
21,RVRS,0.895
22,RVRD,≤ 0.2
23,RVCH,≤ 0.2
24,RVCD,≤ 0.2

row,Variant,one-hybrid fitness for binding parS DNA
1,RVCS,1.03
2,RVWN,0.478
3,RVYH,0.263
4,RVYS,1.04
5,MMSR,≤ 0.2
6,MHFY,≤ 0.2
7,QASI,≤ 0.2
8,TREC,≤ 0.2
9,PYKT,≤ 0.2
10,HPDN,≤ 0.2
11,KRKQ,≤ 0.2
12,KLMV,≤ 0.2
13,RVLP,≤ 0.2
14,RVLH,0.229
15,RVLS,1.03
16,TMII,≤ 0.2
17,RSVK,≤ 0.2
18,RSVM,0.265
19,RCVG,0.991
20,RDVG,≤ 0.2
21,RPVG,≤ 0.2
22,RSVG,0.89
